# Measurements from PubChem BioAssay (EPA / NIEHS).
# Where “and” joins values, the source holds several entries; their conditions need not be identical. Equal entries are not always repeated. More than one record can exist for a structure, and the calls need not agree. Calls of active or inactive are those of the source. Rule for the calls: active = hit-call score of the fitted dose curve at least 0.9, where 1 is the maximum; inactive = score below 0.9.
# Tests used:
# Conditions in all cases: mRNA level, 48 h; actives raise or lower the signal
# [1] = read-out: flavin-containing dimethylaniline monooxygenases 3 (FMO3), FMO3 (gene 2328); assay: LTEA_HepaRG_FMO3: Life Technologies and Expression Analysis (LTEA) Assay for flavin-containing dimethylaniline monooxygenases 3 (FMO3) using HepaRG (AID 2283453)
# Procedure, shortened: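 Differentiated HepaRG cells in serum-free induction medium, exposed 48 h in duplicate to 8 half-log concentrations up to 100 uM in 0.5% DMSO. FMO3 mRNA by qRT-PCR, normalized to ACTB, GAPDH, POLR2A; bidirectional fit vs DMSO.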
# [2] = read-out: Cytochrome P450 (CYP1A1), CYP1A1 (gene 1543); assay: LTEA_HepaRG_CYP1A1: Life Technologies and Expression Analysis (LTEA) Assay for Cytochrome P450 (CYP1A1) using HepaRG (AID 2283454)
# Procedure, shortened: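 Induction of CYP1A1 mRNA in a human hepatic cell line was measured 48 h after dosing, with 1 mM phenobarbital as induction positive control and 0.5% DMSO vehicle as baseline for bidirectional curve fitting.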
# [3] = read-out: CFLAR gene, CFLAR (gene 8837); assay: LTEA_HepaRG_CFLAR: Life Technologies and Expression Analysis (LTEA) Assay for CFLAR gene using HepaRG (AID 2283455)
# Procedure, shortened: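 Differentiated HepaRG cells in serum-free induction medium were exposed 48 h in duplicate to eight half-log concentrations up to 100 uM in 0.5% DMSO; mRNA measured by TaqMan qRT-PCR, normalized to ACTB, GAPDH, POLR2A; bidirectional fitting versus DMSO.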
# [4] = read-out: Forkhead box O1 (FOXO1), FOXO1 (gene 2308); assay: LTEA_HepaRG_FOXO1: Life Technologies and Expression Analysis (LTEA) Assay for Forkhead box O1 (FOXO1) using HepaRG (AID 2283456)
# Procedure, shortened: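 Differentiated HepaRG cells, in serum-free induction medium with 0.5% DMSO, exposed 48 h in duplicate to 8-point half-log series from 100 uM. FOXO1 mRNA measured by TaqMan qRT-PCR, normalized to ACTB, GAPDH, POLR2A; bidirectional fit versus DMSO.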
# [5] = read-out: growth arrest and DNA damage 45 (GADD45A), GADD45A (gene 1647); assay: LTEA_HepaRG_GADD45A: Life Technologies and Expression Analysis (LTEA) Assay for growth arrest and DNA damage 45 (GADD45A) using HepaRG (AID 2283458)
# Procedure, shortened: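 Cells plated and cultured 48 h, switched to serum-free induction medium, then dosed for 48 h (100 uM top, half-log dilutions, 0.5% DMSO). RNA was isolated and transcript measured by Fluidigm qRT-PCR.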
# [6] = read-out: Forkhead box O3 (FOXO3), FOXO3 (gene 2309); assay: LTEA_HepaRG_FOXO3: Life Technologies and Expression Analysis (LTEA) Assay for Forkhead box O3 (FOXO3) using HepaRG (AID 2283459)
# Procedure, shortened: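 Differentiated human HepaRG cells, 48 h post-plating, exposed in duplicate for 48 h in serum-free induction medium; 8-point half-log series from 100 uM in 0.5% DMSO. FOXO3 mRNA by TaqMan qRT-PCR, normalized to ACTB/GAPDH/POLR2A; bidirectional fit versus DMSO.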
# [7] = read-out: ABC Transporter (ABCB1), ABCB1 (gene 5243); assay: LTEA_HepaRG_ABCB1: Life Technologies and Expression Analysis (LTEA) Assay for ABC Transporter (ABCB1) using HepaRG (AID 2283460)
# Procedure, shortened: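 HepaRG cells exposed in duplicate for 48 h in serum-free induction medium to eight half-log concentrations up to 100 uM in 0.5% DMSO. ABCB1 mRNA quantified by qRT-PCR, normalised to ACTB, GAPDH and POLR2A; fitted bidirectionally versus DMSO.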
# [8] = read-out: growth arrest and DNA damage 45 (GADD45B), GADD45B (gene 4616); assay: LTEA_HepaRG_GADD45B: Life Technologies and Expression Analysis (LTEA) Assay for growth arrest and DNA damage 45 (GADD45B) using HepaRG (AID 2283461)
# Procedure, shortened: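 Values are bidirectional concentration-response fits against 0.5% DMSO controls. Underlying data: qRT-PCR mRNA levels in human HepaRG liver cells treated 48 h in serum-free induction medium, eight concentrations topping at 100 uM.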
# [9] = read-out: ABC Transporter (ABCC3), ABCC3 (gene 8714); assay: LTEA_HepaRG_ABCC3: Life Technologies and Expression Analysis (LTEA) Assay for ABC Transporter (ABCC3) using HepaRG (AID 2283462)
# Procedure, shortened: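 Differentiated HepaRG liver cells receive test chemicals at eight concentrations (max 100 uM) for 48 h. Expression of ABCC3 is quantified by qRT-PCR against ACTB, GAPDH and POLR2A, and activity is fitted in both directions against the DMSO control.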
# [10] = read-out: ABC Transporter (ABCB11), ABCB11 (gene 8647); assay: LTEA_HepaRG_ABCB11: Life Technologies and Expression Analysis (LTEA) Assay for ABC Transporter (ABCB11) using HepaRG (AID 2283463)
# Procedure, shortened: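 Differentiated human HepaRG cells in serum-free induction medium, dosed in duplicate for 48 h. Eight-point half-log series from 100 uM in 0.5% DMSO; ABCB11 mRNA by qRT-PCR, normalized to ACTB, GAPDH, POLR2A, fitted bidirectionally versus DMSO.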
# [11] = read-out: ABC Transporter (ABCC2), ABCC2 (gene 1244); assay: LTEA_HepaRG_ABCC2: Life Technologies and Expression Analysis (LTEA) Assay for ABC Transporter (ABCC2) using HepaRG (AID 2283464)
# Procedure, shortened: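 Gene expression of ABCC2 was determined by qRT-PCR in HepaRG cells exposed 48 h to chemicals (highest 100 uM, half-log dilutions). Activity was fitted in both directions relative to 0.5% DMSO vehicle.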
# [12] = read-out: Broad substrate specificity ATP-binding cassette transporter ABCG2 (Homo sapiens) (UniProt Q9UNQ0); assay: LTEA_HepaRG_ABCG2: Life Technologies and Expression Analysis (LTEA) Assay for ABC Transporter (ABCG2) using HepaRG (AID 2283465)
# Procedure, shortened: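 Differentiated HepaRG cells were exposed for 48 h in serum-free induction medium to 8 half-log concentrations, top 100 uM, in 0.5% DMSO. ABCG2 mRNA was measured by qRT-PCR, normalized to ACTB, GAPDH and POLR2A, with bidirectional fitting versus DMSO.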
# [13] = read-out: ATP-citrate lyase (ACLY), ACLY (gene 47); assay: LTEA_HepaRG_ACLY: Life Technologies and Expression Analysis (LTEA) Assay for ATP-citrate lyase (ACLY) using HepaRG (AID 2283466)
# Procedure, shortened: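 Differentiated HepaRG cells exposed 48 h in serum-free induction medium to eight half-log concentrations up to 100 uM in 0.5% DMSO, duplicates. Transcript measured by Fluidigm TaqMan qRT-PCR, normalized to ACTB, GAPDH, POLR2A; bidirectional fit versus DMSO.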
# [14] = read-out: Peroxisomal acyl-coenzyme A oxidase 1 (ACOX1) gene, ACOX1 (gene 51); assay: LTEA_HepaRG_ACOX1: Life Technologies and Expression Analysis (LTEA) Assay for Peroxisomal acyl-coenzyme A oxidase 1 (ACOX1) gene using HepaRG (AID 2283467)
# Procedure, shortened: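 HepaRG cells, plated 48 h then switched to serum-free induction medium, were exposed in duplicate for 48 h to 8-point half-log concentrations up to 100 uM in 0.5% DMSO. ACOX1 mRNA was measured by qRT-PCR, normalized to ACTB/GAPDH/POLR2A, and fitted bidirectionally versus DMSO.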
# [15] = read-out: Alkaline Phosphatase, Placental (ALPP) gene, ALPP (gene 250); assay: LTEA_HepaRG_ALPP: Life Technologies and Expression Analysis (LTEA) Assay for Alkaline Phosphatase, Placental (ALPP) gene using HepaRG (AID 2283468)
# Procedure, shortened: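 Expression of ALPP was quantified by qRT-PCR against three housekeeping genes in human HepaRG cultures treated for 48 h with an eight-point concentration series up to 100 uM. Activity in either direction was fitted relative to 0.5% DMSO.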
# [16] = read-out: Bcl-2 (BAD) gene, BAD (gene 572); assay: LTEA_HepaRG_BAD: Life Technologies and Expression Analysis (LTEA) Assay for Bcl-2 (BAD) gene using HepaRG (AID 2283469)
# Procedure, shortened: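 Differentiated HepaRG cells were exposed in duplicate in 0.5% DMSO for 48 h to eight-point half-log concentrations up to 100 uM. BAD mRNA was measured by Fluidigm TaqMan qRT-PCR, normalized to ACTB, GAPDH and POLR2A, and fitted bidirectionally against DMSO.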
# [17] = read-out: Bcl-2 (BAX) gene, BAX (gene 581); assay: LTEA_HepaRG_BAX: Life Technologies and Expression Analysis (LTEA) Assay for Bcl-2 (BAX) gene using HepaRG (AID 2283470)
# Procedure, shortened: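 HepaRG (human liver), 48 h exposure, duplicate wells. 8-pt curve, half-log from 100 uM, 0.5% DMSO. BAX transcript by TaqMan qRT-PCR; ACTB/GAPDH/POLR2A normalization; gain or loss vs DMSO baseline.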
# [18] = read-out: adenosine kinase (ADK) gene, ADK (gene 132); assay: LTEA_HepaRG_ADK: Life Technologies and Expression Analysis (LTEA) Assay for adenosine kinase (ADK) gene using HepaRG (AID 2283471)
# Procedure, shortened: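 Read-out is ADK transcript level measured by qRT-PCR and normalised to three housekeeping genes. Cells are human HepaRG, dosed for 48 h at up to 100 uM in 0.5% DMSO. Gain or loss of signal is fitted against DMSO controls.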
# [19] = read-out: Alpha-fetoprotein (AFP) gene, AFP (gene 174); assay: LTEA_HepaRG_AFP: Life Technologies and Expression Analysis (LTEA) Assay for Alpha-fetoprotein (AFP) gene using HepaRG (AID 2283472)
# Procedure, shortened: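 HepaRG, single lot; 48 h post-plating -> serum-free induction medium; cpd 8-pt, 100 uM top, half-log, 0.5% DMSO, duplicate, 48 h. RNA -> qRT-PCR AFP, norm ACTB/GAPDH/POLR2A. Bidirectional fit vs DMSO.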
# Sequence of Broad substrate specificity ATP-binding cassette transporter ABCG2 (Homo sapiens) (Q9UNQ0 whole entry, looked up): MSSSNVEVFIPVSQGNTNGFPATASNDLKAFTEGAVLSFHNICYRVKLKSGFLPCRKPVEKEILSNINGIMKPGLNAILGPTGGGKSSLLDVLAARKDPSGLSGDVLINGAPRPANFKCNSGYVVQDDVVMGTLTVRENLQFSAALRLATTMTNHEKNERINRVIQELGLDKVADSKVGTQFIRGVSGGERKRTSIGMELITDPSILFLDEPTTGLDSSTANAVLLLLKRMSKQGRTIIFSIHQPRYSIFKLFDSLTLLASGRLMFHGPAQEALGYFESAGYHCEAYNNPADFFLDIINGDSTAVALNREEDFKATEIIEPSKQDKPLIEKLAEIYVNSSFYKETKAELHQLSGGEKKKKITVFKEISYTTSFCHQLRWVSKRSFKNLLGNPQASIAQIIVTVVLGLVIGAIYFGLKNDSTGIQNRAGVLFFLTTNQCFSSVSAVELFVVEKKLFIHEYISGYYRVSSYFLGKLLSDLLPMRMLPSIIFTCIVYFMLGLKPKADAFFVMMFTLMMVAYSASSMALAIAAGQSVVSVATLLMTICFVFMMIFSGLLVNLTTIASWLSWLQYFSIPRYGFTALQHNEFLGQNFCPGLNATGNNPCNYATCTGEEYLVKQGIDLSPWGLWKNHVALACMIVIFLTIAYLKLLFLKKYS
smiles,measurement,setting,value
S=C([S-])NCCNC(=S)[S-].[Mn+2],AC50,[1],5.71 µM (active)
same,AC50,[2],8.74 µM (active)
same,AC50,[3],3.43 µM (active)
same,AC50,[4],9.26 µM (active)
same,AC50,[5],5.52 µM (active)
same,AC50,[6],3.51 µM (active)
same,AC50,[7],3.47 µM (active)
same,AC50,[8],5.56 µM (active)
same,AC50,[9],2.06 µM (active)
same,AC50,[10],1.85 µM (active)
same,AC50,[11],2.87 µM (active)
same,outcome,[12],inactive
same,AC50,[13],871 nM (active)
same,AC50,[14],2.64 µM (active)
same,outcome,[15],inactive
same,outcome,[16],inactive
same,outcome,[17],inactive
same,AC50,[18],628 nM (active)
same,AC50,[19],3.16 µM (active)
S=C(S)NCCNC(=S)S.[Mn+2].[S-]C([S-])=NCCN=C([S-])[S-].[Zn+2],AC50,[1],4.22 µM (active) and 2.04 µM (active) and 2.68 µM (active)
same,AC50,[2],116 nM (active) and 122 nM (active)
same,AC50,[3],1.31 µM (active) and 1.18 µM (active) and 1.48 µM (active)
same,AC50,[4],4.79 µM (active) and 9.06 µM (active)
same,outcome,[4],inactive
same,AC50,[5],3.61 µM (active) and 2.03 µM (active)
same,outcome,[5],inactive
same,AC50,[6],1.62 µM (active) and 1.21 µM (active)
same,outcome,[6],inactive
same,AC50,[7],881 nM (active) and 993 nM (active) and 732 nM (active)
same,AC50,[8],3.12 µM (active) and 2.14 µM (active) and 4.41 µM (active)
same,AC50,[9],717 nM (active) and 898 nM (active) and 1.03 µM (active)
same,AC50,[10],695 nM (active) and 718 nM (active) and 693 nM (active)
same,AC50,[11],1.09 µM (active) and 988 nM (active) and 1.44 µM (active)
same,AC50,[12],200 nM (active) and 267 nM (active) and 401 nM (active)
same,AC50,[13],200 nM (active) and 397 nM (active) and 391 nM (active)
same,AC50,[14],799 nM (active) and 1.07 µM (active) and 953 nM (active)
same,AC50,[15],25 µM (active)
same,outcome,[15],inactive
same,outcome,[16],inactive
same,AC50,[17],2.35 µM (active) and 1.62 µM (active)
same,outcome,[17],inactive
same,AC50,[18],255 nM (active) and 1.08 µM (active) and 270 nM (active)
same,AC50,[19],1.28 µM (active) and 1.55 µM (active)
CCCCC(CC)COC(=O)c1ccccc1C(=O)O (configuration not stated),outcome,[1],inactive
same,AC50,[2],77.2 µM (active)
same,outcome,[3],inactive
same,outcome,[4],inactive
same,outcome,[5],inactive
same,outcome,[6],inactive
same,AC50,[7],74.9 µM (active)
same,outcome,[8],inactive
same,outcome,[9],inactive
same,AC50,[10],41.9 µM (active)
same,outcome,[11],inactive
same,outcome,[12],inactive
same,outcome,[13],inactive
same,outcome,[14],inactive
same,outcome,[15],inactive
same,outcome,[16],inactive
same,outcome,[17],inactive
same,outcome,[18],inactive
same,outcome,[19],inactive
